# Source: PubChem BioAssay AID1159580 (chemical genetic matrix, 2015)
# The whole screen tested about 5,500 compounds, of which about 2,000 (36%) were called active. Another 18% or so got no clear call; they are omitted. Some of the results follow. A number with no mark means an inactive call. Rule as the data show it: active = normalized growth mostly below about 0.91 (no sharp cut-off); inconclusive = no clear call, values can overlap the other calls; inactive = mostly above about 0.92.
# Test: chemical genetic growth profiling, strain panel (AID 1159580);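 also: tested at 20 µM; growth read once vehicle control cultures reached saturation at 30 °C; 1 = growth at the plate median or of vehicle wells; lower values mean less growth of the strain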
# Conditions: growth OD
# [1] = S. cerevisiae deletion strains, locus YDL101C, strain DUN1, hits give low values
# [2] = S. cerevisiae deletion strains, locus YHR030C, strain SLT2, hits give low values
compound,measurement,setting,value
C/C(=N/Nc1c(Cl)cc(Cl)cc1Cl)c1cc(F)ccc1OC(=O)c1ccccc1F,normalized growth,"S. cerevisiae deletion strains, locus YAL013W, strain DEP1, hits give low values",0.99
same,normalized growth,"S. cerevisiae deletion strains, locus YBR229C, strain ROT2, hits give low values",0.978
same,normalized growth,[1],0.969
same,normalized growth,"S. cerevisiae deletion strains, locus YDL134C, strain PPH21, hits give low values",1.03
same,normalized growth,"S. cerevisiae deletion strains, locus YDR150W, strain NUM1, hits give low values",0.991
same,normalized growth,"S. cerevisiae deletion strains, locus YEL061C, strain CIN8, hits give low values",1.04
same,normalized growth,"S. cerevisiae deletion strains, locus YGR078C, strain PAC10, hits give low values",0.983
same,normalized growth,[2],1.04
same,normalized growth,"S. cerevisiae deletion strains, locus YHR087W, strain rtc3, hits give low values",0.978
same,normalized growth,"S. cerevisiae deletion strains, locus YJR043C, strain POL32, hits give low values",0.968
same,normalized growth,"S. cerevisiae deletion strains, locus YJR075W, strain HOC1, hits give low values",0.984
same,normalized growth,"S. cerevisiae deletion strains, locus YKL190W, strain CNB1, hits give low values",1.03
same,normalized growth,"S. cerevisiae deletion strains, locus YLR039C, strain RIC1, hits give low values",1.02
same,normalized growth,"S. cerevisiae deletion strains, locus YLR058C, strain SHM2 (second series), hits give low values",1.01
same,normalized growth,"S. cerevisiae deletion strains, locus YLR085C, strain ARP6, hits give low values",1.11
same,normalized growth,"S. cerevisiae deletion strains, locus YLR262C, strain YPT6, hits give low values",0.957
same,normalized growth,"S. cerevisiae deletion strains, locus YML094W, strain GIM5, hits give low values",1.01
same,normalized growth,"S. cerevisiae deletion strains, locus YMR219W, strain ESC1, hits give low values",0.966
same,normalized growth,"S. cerevisiae deletion strains, locus YMR263W, strain SAP30, hits give low values",0.996
same,normalized growth,"S. cerevisiae deletion strains, locus YNL128W, strain TEP1, hits give low values",1.03
same,normalized growth,"S. cerevisiae deletion strains, locus YNL153C, strain GIM3, hits give low values",0.953
same,normalized growth,"S. cerevisiae deletion strains, locus YNL298W, strain CLA4 (second series), hits give low values",1.07
same,normalized growth,"S. cerevisiae deletion strains, locus YNL322C, strain KRE1, hits give low values",1.01
same,normalized growth,"S. cerevisiae deletion strains, locus YNR030W, strain Alg12, hits give low values",1.03
same,normalized growth,"S. cerevisiae deletion strains, locus YOL006C, strain TOP1, hits give low values",1.06
same,normalized growth,"S. cerevisiae deletion strains, locus YPL055C, strain LGE1, hits give low values",0.981
same,normalized growth,"S. cerevisiae deletion strains, locus YPL241C, strain CIN2, hits give low values",0.972
same,normalized growth,"S. cerevisiae deletion strains, locus YPR135W, strain CTF4, hits give low values",0.962
same,normalized growth,"S. cerevisiae strains, strain wild type, hits give low values",1.03
C/C(=N/Nc1ccccc1)c1cc(Cl)cc(Cl)c1O,normalized growth,"S. cerevisiae deletion strains, locus YAR019C, strain CDC15, hits give low values",0.964
same,normalized growth,"S. cerevisiae deletion strains, locus YBL105C, strain PKC1, hits give low values",0.977
same,normalized growth,"S. cerevisiae deletion strains, locus YBR135W, strain CKS1, hits give low values",0.954
same,normalized growth,"S. cerevisiae deletion strains, locus YBR136W, strain MEC1, hits give low values",0.954
same,normalized growth,"S. cerevisiae deletion strains, locus YBR160W, strain CDC28, hits give low values",0.958
same,normalized growth,"S. cerevisiae deletion strains, locus YDL017W, strain CDC7, hits give low values",0.964
same,normalized growth,"S. cerevisiae deletion strains, locus YDL028C, strain MPS1, hits give low values",0.967
same,normalized growth,[1],0.969
same,normalized growth,"S. cerevisiae deletion strains, locus YDL108W, strain KIN28, hits give low values",0.954
same,normalized growth,"S. cerevisiae deletion strains, locus YDL132W, strain cdc53, hits give low values",0.956
same,normalized growth,"S. cerevisiae deletion strains, locus YDL214C, strain PRR2, hits give low values",0.785
same,normalized growth,"S. cerevisiae deletion strains, locus YDR052C, strain DBF4, hits give low values",0.968
same,normalized growth,"S. cerevisiae deletion strains, locus YDR054C, strain cdc34, hits give low values",0.966
same,normalized growth,"S. cerevisiae deletion strains, locus YDR226W, strain ADK1, hits give low values",0.954
same,normalized growth,"S. cerevisiae deletion strains, locus YDR477W, strain SNF1, hits give low values",0.734
same,normalized growth,"S. cerevisiae deletion strains, locus YER123W, strain YCK3, hits give low values",0.734
same,normalized growth,"S. cerevisiae deletion strains, locus YER133W, strain GLC7, hits give low values",0.825
same,normalized growth,"S. cerevisiae deletion strains, locus YFL009W, strain cdc4, hits give low values",0.964
same,normalized growth,"S. cerevisiae deletion strains, locus YFL029C, strain CAK1, hits give low values",0.955
same,normalized growth,"S. cerevisiae deletion strains, locus YFR003C, strain YPI1, hits give low values",0.962
same,normalized growth,"S. cerevisiae deletion strains, locus YFR019W, strain FAB1, hits give low values",0.834
same,normalized growth,"S. cerevisiae deletion strains, locus YFR028C, strain CDC14, hits give low values",0.93
same,normalized growth,"S. cerevisiae deletion strains, locus YGR040W, strain KSS1, hits give low values",0.746
same,normalized growth,"S. cerevisiae deletion strains, locus YGR052W, strain FMP48, hits give low values",0.804
same,normalized growth,"S. cerevisiae deletion strains, locus YGR092W, strain DBF2, hits give low values",0.658
same,normalized growth,[2],0.308 (active)
same,normalized growth,"S. cerevisiae deletion strains, locus YHR079C, strain IRE1, hits give low values",0.748
same,normalized growth,"S. cerevisiae deletion strains, locus YHR082C, strain KSP1, hits give low values",0.731
same,normalized growth,"S. cerevisiae deletion strains, locus YHR205W, strain SCH9, hits give low values",0.694
same,normalized growth,"S. cerevisiae deletion strains, locus YIL147C, strain SLN1, hits give low values",0.968
same,normalized growth,"S. cerevisiae deletion strains, locus YJL095W, strain BCK1, hits give low values",0.815
same,normalized growth,"S. cerevisiae deletion strains, locus YJL128C, strain PBS2, hits give low values",0.884
same,normalized growth,"S. cerevisiae deletion strains, locus YJL157C, strain FAR1, hits give low values",0.79
same,normalized growth,"S. cerevisiae deletion strains, locus YJR016C, strain ILV3, hits give low values",0.954
same,normalized growth,"S. cerevisiae deletion strains, locus YJR066W, strain TOR1 (second series), hits give low values",0.829
same,normalized growth,"S. cerevisiae deletion strains, locus YJR066W, strain TOR1, hits give low values",0.66
same,normalized growth,"S. cerevisiae deletion strains, locus YKL048C, strain ELM1, hits give low values",0.87
same,normalized growth,"S. cerevisiae deletion strains, locus YKL067W, strain YNK1, hits give low values",0.851
same,normalized growth,"S. cerevisiae deletion strains, locus YKL101W, strain HSL1, hits give low values",0.798
same,normalized growth,"S. cerevisiae deletion strains, locus YKL193C, strain SDS22, hits give low values",0.948
same,normalized growth,"S. cerevisiae deletion strains, locus YKL203C, strain TOR2, hits give low values",0.745
same,normalized growth,"S. cerevisiae deletion strains, locus YLR113W, strain HOG1, hits give low values",0.792 (active)
same,normalized growth,"S. cerevisiae deletion strains, locus YLR133W, strain CKI1, hits give low values",0.731 (active)
same,normalized growth,"S. cerevisiae deletion strains, locus YLR403W, strain SFP1, hits give low values",0.681
same,normalized growth,"S. cerevisiae deletion strains, locus YML070W, strain DAK1, hits give low values",0.81
same,normalized growth,"S. cerevisiae deletion strains, locus YMR001C, strain CDC5, hits give low values",0.954
same,normalized growth,"S. cerevisiae deletion strains, locus YMR205C, strain PFK2 (second series), hits give low values",0.862
same,normalized growth,"S. cerevisiae deletion strains, locus YMR277W, strain FCP1, hits give low values",0.95
same,normalized growth,"S. cerevisiae deletion strains, locus YNL006W, strain LST8, hits give low values",0.966
same,normalized growth,"S. cerevisiae deletion strains, locus YNL020C, strain ARK1, hits give low values",0.647 (active)
same,normalized growth,"S. cerevisiae deletion strains, locus YNL161W, strain CBK1, hits give low values",0.964
same,normalized growth,"S. cerevisiae deletion strains, locus YNL183C, strain NPR1, hits give low values",0.872
same,normalized growth,"S. cerevisiae deletion strains, locus YNL207W, strain RIO2, hits give low values",0.958
same,normalized growth,"S. cerevisiae deletion strains, locus YNL222W, strain SSU72, hits give low values",0.961
same,normalized growth,"S. cerevisiae deletion strains, locus YNL307C, strain MCK1 (second series), hits give low values",0.632 (active)
same,normalized growth,"S. cerevisiae deletion strains, locus YOL078W, strain AVO1, hits give low values",0.961
same,normalized growth,"S. cerevisiae deletion strains, locus YOL136C, strain PFK27, hits give low values",0.764
same,normalized growth,"S. cerevisiae deletion strains, locus YOR061W, strain CKA2, hits give low values",0.784
same,normalized growth,"S. cerevisiae deletion strains, locus YOR119C, strain RIO1, hits give low values",0.732
same,normalized growth,"S. cerevisiae deletion strains, locus YOR231W, strain MKK1, hits give low values",0.855
same,normalized growth,"S. cerevisiae deletion strains, locus YOR329C, strain SCD5, hits give low values",0.974
same,normalized growth,"S. cerevisiae deletion strains, locus YPL031C, strain PHO85, hits give low values",0.742
same,normalized growth,"S. cerevisiae deletion strains, locus YPL153C, strain RAD53, hits give low values",0.78
same,normalized growth,"S. cerevisiae deletion strains, locus YPL204W, strain HRR25, hits give low values",0.737
same,normalized growth,"S. cerevisiae deletion strains, locus YPL209C, strain IPL1, hits give low values",0.965
same,normalized growth,"S. cerevisiae deletion strains, locus YPL256C, strain CLN2, hits give low values",0.774 (active)
same,normalized growth,"S. cerevisiae deletion strains, locus YPR025C, strain CCL1, hits give low values",0.963
same,normalized growth,"S. cerevisiae deletion strains, locus YPR106W, strain ISR1, hits give low values",0.942
same,normalized growth,"S. cerevisiae deletion strains, locus YPR111W, strain DBF20, hits give low values",0.938
same,normalized growth,"S. cerevisiae deletion strains, strain NNK1, hits give low values",0.951
same,normalized growth,"S. cerevisiae deletion strains, strain TSCII, hits give low values",0.967
